Measurements: PubChem BioAssay (Tox21)
Results filed as inconclusive are left out. Activity calls are given as the source filed them. Unless noted, calls come from the whole dose curve; as a rule, active = well fitted cell-killing curve with a large enough effect in the repeat runs; inconclusive = weak or mixed curves, or effect the other way; inactive = flat fitted curve, though single readings scatter. Starred links: 1 amine or outer side, 2 acyl side, 3 side chain; linkers in the order of their positions; H or OH if unused. Positions of bridges follow the written chain, without caps; N, C: chain ends. Non-standard residues stand in square brackets, D forms with d. Residues, ends and D or L forms follow the SMILES beside them. *: point of attachment. X5 = NC1=N[C@@H]([C@H](N[*:1])C(=O)[*:2])C[C@H](O)N1; ΔAla(Z-3-ureido) = NC(=O)N/C=C(\N)C(=O)O; β3hOrn = NCCC[C@H](N)CC(=O)*; Dap = NC[C@H](N)C(=O)O

Test: qHTS assay to identify small molecule antagonists of the estrogen receptor alpha (ER-alpha) signaling pathway using the BG1 cell line (AID 743080; calls by dose curve;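 note: BG1 cells stimulated with 17beta-estradiol alongside compound; nearly all actives have a fitted effect of over 25% in size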)
Settings: BG1Luc4E2 ERE-luciferase antagonist mode, luminescence; series mostly up to 70.3 µM; activity change, negative = inhibition: at the top concentration
Procedure, shortened: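 After 5 days in phenol-red-free 10% charcoal-stripped FBS medium, BG1-Luc-4E2 cells were seeded, left 24 h at 37 C, co-treated with compounds and 17beta-estradiol for 21.5 h, then assayed for viability and luciferase.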
% is set by controls: 0 for no effect and ±100 for the full control effect.

SMILES | activity change, negative = inhibition
CCCN(CC)C(CC)C(=O)Nc1c(C)cccc1C (centres undefined) | 9.85% (inactive)
O=c1[nH]cnc2[nH]cc(CN3CCCCC3)c12 | -8% (inactive)
CNC[C@@H]1CC[C@@H](N)[C@@H](O[C@H]2[C@H](O)[C@@H](O[C@H]3OC[C@](C)(O)[C@H](NC)[C@H]3O)[C@H](N)C[C@@H]2N)O1 | 9.77% (inactive)
NCCC(=O)[N-][C@@H](Cc1cnc[nH]1)C(=O)O.[Zn] | 13.2% (inactive)
c1ccc2c(CCC3CCNCC3)c[nH]c2c1 | 10.2% (inactive)
Cc1ccccc1CNc1ncnc2c1ncn2[C@@H]1O[C@H](CO)[C@@H](O)[C@H]1O | -14.1% (inactive)
CC(=O)N[C@@H](CC(=O)N[C@@H](CCC(=O)O)C(=O)O)C(=O)O | 6.75% (inactive)
C=C1c2c(Cl)ccc(O)c2C(O)=C2C(=O)[C@]3(O)C(O)=C(C(N)=O)C(=O)[C@@H](N(C)C)[C@@H]3[C@@H](O)[C@H]12 | 1.5% [at 32.5 µM] (inactive)
CCCCCCCCCCCCCCCC(=O)OC[C@@H](COP(=O)([O-])OCC[N+](C)(C)C)OC(=O)CCCCCCCCCCCCCCC | 5.05% (inactive)
Cc1cc(Nc2ccccc2C(=O)O)ccc1Cl | 23.6% (inactive)
CCCCCCCCCCCCCCCCCC(=O)OCCO | 15% (inactive)
CO[C@H]1[C@@H](O)[C@H](N)[C@@H](O[C@H]2O[C@H]([C@H](C)N)CC[C@H]2N)[C@H](O)[C@@H]1N(C)C(=O)CN | 1.19% (inactive)
O=C[C@H](O)[C@@H](O)[C@H](O[C@H]1O[C@H](CO)[C@@H](O[C@H]2O[C@H](CO)[C@@H](O)[C@H](O)[C@H]2O)[C@H](O)[C@H]1O)[C@H](O)CO | 14.2% (inactive)
CC(=O)OC[C@H]1O[C@@H](O[C@H]2[C@H](O)[C@@H](OC(=O)c3ccccc3C(=O)O)[C@H](O)O[C@@H]2COC(C)=O)[C@H](O)[C@@H](OC(=O)c2ccccc2C(=O)O)[C@@H]1O | 7.98% (inactive)
CN=C(NC)NCc1ccccc1 | -0.344% (inactive)
CC1(C)S[C@@H]2[C@H](NC(=O)C(C(=O)Oc3ccc4c(c3)CCC4)c3ccccc3)C(=O)N2[C@H]1C(=O)O (some centres undefined) | 0% (inactive)

Test: qHTS assay to identify small molecule antagonists of the estrogen receptor alpha (ER-alpha) signaling pathway using the BG1 cell line - cell viability counter screen (AID 743081);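 note: compound given together with 17beta-estradiol as the ER stimulus; nearly all actives have a fitted effect of over 45% in size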
Settings: BG1Luc4E2 viability, CellTiter-Fluor, 22 h; series mostly up to 70.3 µM; activity change, negative = cytotoxicity: at the top concentration

SMILES | activity change, negative = cytotoxicity
Cc1ccc(/C(=C\CN2CCCC2)c2cccc(/C=C/C(=O)O)n2)cc1 | -1.89% (inactive)
CN[C@@H]1[C@@H](O)[C@@H](O[C@@H]2[C@@H](O)[C@H](OC3OC(CN)=CCC3N)[C@@H](N)C[C@H]2N)OC[C@]1(C)O (some centres undefined) | 14.8% [at 32.5 µM] (inactive)
Cn1cc(NC(=O)c2cc(NC(=O)c3cc(NC=O)cn3C)cn2C)cc1C(=O)NCCC(=N)N | 8.57% (inactive)
CS(=O)(=O)Nc1cc2occ(NC=O)c(=O)c2cc1Oc1ccccc1 | 10.3% (inactive)
O=c1[nH]cnc2[nH]cc(CN3CCCCC3)c12 | 0% (inactive)
O=C(NOC[C@H](O)CO)c1ccc(F)c(F)c1Nc1ccc(I)cc1F | 16.2% (inactive)
NCCC(=O)[N-][C@@H](Cc1cnc[nH]1)C(=O)O.[Zn] | -1.18% (inactive)
OCC(O)COc1ccc(Cl)cc1 (centres undefined) | -1.13% (inactive)
CCC(C)C(C(=O)OCC[N+](C)(CC)CC)c1ccccc1 (centres undefined) | -0.649% (inactive)
Cc1c(O)cc2c(c1C)O[C@](C)(CCC[C@H](C)CCC[C@H](C)CCCC(C)C)CC2 | -3.61% (inactive)
c1ccc2c(CCC3CCNCC3)c[nH]c2c1 | -15% (inactive)
Cc1ccccc1CNc1ncnc2c1ncn2[C@@H]1O[C@H](CO)[C@@H](O)[C@H]1O | 3.44% (inactive)
CC(=O)N[C@@H](CC(=O)N[C@@H](CCC(=O)O)C(=O)O)C(=O)O | 14.7% (inactive)
C=C1c2c(Cl)ccc(O)c2C(O)=C2C(=O)[C@]3(O)C(O)=C(C(N)=O)C(=O)[C@@H](N(C)C)[C@@H]3[C@@H](O)[C@H]12 | -0.713% [at 32.5 µM] (inactive)
CCCCCCCCCCCCCCCC(=O)OC[C@@H](COP(=O)([O-])OCC[N+](C)(C)C)OC(=O)CCCCCCCCCCCCCCC | 15.1% (inactive)
C[N+](C)(CCCCCC[N+](C)(C)C1c2ccccc2-c2ccccc21)C1c2ccccc2-c2ccccc21 | 26.5% (inactive)
NCCC[C@H](N)CC(=O)N[C@H]1CNC(=O)[C@H]([C@H]2C[C@H](O)NC(N)=N2)NC(=O)/C(=C/NC(N)=O)NC(=O)[C@H](CO)NC(=O)[C@H](CO)NC1=O (β3hOrn-[Dap]SS[ΔAla(Z-3-ureido)][X5]; lactam 1-C) | 4.91% (inactive)
CCCCCCCCCCCCCCCCCC(=O)OCCO | -1.2% (inactive)
CO[C@H]1[C@@H](O)[C@H](N)[C@@H](O[C@H]2O[C@H]([C@H](C)N)CC[C@H]2N)[C@H](O)[C@@H]1N(C)C(=O)CN | 5.65% (inactive)
CCCC(=O)Nc1ncnc2c1ncn2[C@@H]1O[C@@H]2COP(=O)(O)O[C@H]2[C@H]1OC(=O)CCC | 20.7% (inactive)
CN(CCO)CC(O)Cn1cnc2c1c(=O)n(C)c(=O)n2C (centres undefined) (tested in a mixture with another compound) | -11.1% (inactive)
CCOC(=O)[C@H](CCc1ccccc1)N[C@H]1CCCN2CCC[C@@H](C(=O)O)N2C1=O | 10.5% (inactive)
C[C@]12CC[C@@H]3c4ccc(OS(=O)(=O)O)cc4CC[C@H]3[C@@H]1CCC2=O | 15.2% (inactive)
O=C[C@H](O)[C@@H](O)[C@H](O[C@H]1O[C@H](CO)[C@@H](O[C@H]2O[C@H](CO)[C@@H](O)[C@H](O)[C@H]2O)[C@H](O)[C@H]1O)[C@H](O)CO | 4.84% (inactive)
CC(=O)OC[C@H]1O[C@@H](O[C@H]2[C@H](O)[C@@H](OC(=O)c3ccccc3C(=O)O)[C@H](O)O[C@@H]2COC(C)=O)[C@H](O)[C@@H](OC(=O)c2ccccc2C(=O)O)[C@@H]1O | 4.63% (inactive)
CN=C(NC)NCc1ccccc1 | -16.1% (inactive)
CC1(C)S[C@@H]2[C@H](NC(=O)C(C(=O)Oc3ccc4c(c3)CCC4)c3ccccc3)C(=O)N2[C@H]1C(=O)O (some centres undefined) | 12.6% (inactive)
COc1cc(S(C)=O)ccc1-c1nc2ncccc2[nH]1 (centres undefined) | 13.2% (inactive)
